These results are taken from ChEMBL document CHEMBL3433997, “St. Jude Leishmania screening dataset” (2016).

The assay deals with Glucose transporter (Leishmania mexicana) (UniProt O61059). Put plainly: ST_JUDE_LEISH: Cytotoxicity at 2uM final concentration against transgenic Leishmania Mexicana promastigotes LmGT2 that are glucose transport deficient and complemented with the L. Mexicana glucose transporter 2. Activity is measured by DNA content using SYBR green in vitro. It counts as functional.
Broadly, the inhibition is the change of the read-out against control, counted positive when it falls. Turning to `COc1cccc(NC(=O)NC2CCN(c3ccnc(Nc4ccc(F)cc4)n3)C2)c1` (stereo not given), the inhibition came to 3.8%. For `CC(C)Cc1cnc2nc(N)nc(N)c2c1`, the inhibition stood at 1.4%. Under `CN1CCCN(Cc2cccc(-c3cccc(NS(=O)(=O)c4cccc5cccnc45)c3)c2)CC1` stands 2.53%. On to `CCOC(=O)NC1=NC(=N)N(OCCCOc2cc(Cl)c(Cl)cc2Cl)C(C)(C)N1`, for which the inhibition came to 1.91%. For the compound `COc1cc(C2NCC3(CCOCC3)c3cc4c(cc32)OCCO4)cc(OC)c1OC` (stereo not given), the inhibition came to 7.63%. Under `COc1ccc(NC(=O)c2ccc3[nH]c(-c4ccc(Cl)cc4)cc3c2)cc1OCCN(C)C` stands 0.79%; under `CCCn1cc2c(ccc3nc(N)nc(N)c32)n1`, 0.23%.

Regarding `COc1c(C)cc(I)cc1CNCCCNc1cc(=O)c2ccccc2[nH]1`, the inhibition was -0.84%.

In the case of `O=c1cc(NCCCN(Cc2ccccc2)Cc2ccccc2)[nH]c2ccccc12`, the inhibition is 5.36%.

Take `NS(=O)(=O)CCc1cccc(Nc2nccc(-c3c(-c4cccc(NC(=O)c5c(F)cccc5F)c4)nn4ccccc34)n2)c1`: the inhibition worked out at 1.61%.
